Compound activity from PubChem.
proKLK7 act: proKLK7 (human) activation, primary screen. P49862. purified proKLK7, EDANS-DABCYL substrate fluorescence; 100% is mature enzyme control, 0% vehicle. activation, % at 7 µM. 370,000 tested, 0.9% active. AID 652039;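 active means activation above the mean of all tested compounds plus 3 SD, computed per campaign excluding outliers beyond control limits, cut at about 13% in these data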
Target sequence (P49862 whole entry, looked up): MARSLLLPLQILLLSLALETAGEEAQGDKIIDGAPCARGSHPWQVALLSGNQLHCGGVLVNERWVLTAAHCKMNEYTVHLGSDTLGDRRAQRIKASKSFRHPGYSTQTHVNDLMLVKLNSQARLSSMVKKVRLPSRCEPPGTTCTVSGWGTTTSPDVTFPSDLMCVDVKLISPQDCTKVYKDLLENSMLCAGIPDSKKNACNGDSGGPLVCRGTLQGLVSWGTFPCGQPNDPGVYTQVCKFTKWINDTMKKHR
MsrA inhibitor: inhibits bovine methionine sulfoxide reductase A. purified bovine MsrA, absorbance read-out. inhibition, % at 15.5 µM. 360,000 tested, 0.75% active; in the data active means inhibition above about 4.5%
SMARCA2 act: increases SMARCA2 function in MMTV reporter cells; MG213 cells, MMTV-luciferase reporter, dexamethasone, overnight; activation, % at 9.1 µM; 370,000 tested, 1% active; in the data active means activation above about 7.8%
MsrA act: bovine methionine sulfoxide reductase A activation; activation, % at 10.6 µM; purified bovine MsrA, absorbance read-out; 360,000 tested, 0.3% active; in the data active means activation above about 7.5%
SMARCA2 conf: SMARCA2 activation, confirmation screen | shares compounds with SMARCA2 act | MG213 cells, MMTV-luciferase with dexamethasone, luminescence, overnight; MG213 cells expressing E1A, Rb sequestered; DMSO wells 0%, reference activator 100% | activation, % at 9.1 µM | 3,500 tested, 30% active | AID 652260;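 active means activation above its plate's cutoff, the mean activation of tested wells plus 3 SD, cut at about 7.9% in these data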
VP16 Luc act: activates GAL4-VP16 luciferase, flagging SMARCA2 activator hits; shares compounds with SMARCA2 act; HEK293 GAL4-VP16 pG5luc reporter, luciferase luminescence; scaled: DMSO wells 0%, SAHA wells 100%; 3,500 tested, 41% active; activation, % at 9.1 µM; AID 686939;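 active means activation above the solvent-only control well mean plus 3 SD, averaged across control plates, cut at about 5.2% in these data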
Each line names hits and unclear results; the compound was inactive in the other large screens (follow-up assays come after a bar, where shown). Rows were chosen to be rich in hits. Some 2.8% of all compounds tested hit in one or more screens of this group.

CCC(C)(C)n1nnnc1CN(Cc1cc2cc(OC)ccc2[nH]c1=O)C1CCCC1	none
C(=C\c1nc(-c2ccccc2)no1)/c1ccccc1	SMARCA2 act 8.9 | SMARCA2 conf 9.3 | VP16 Luc act 9.1
Cc1cc(-c2n[nH]c(=S)n2/N=C/c2c[nH]c3ccccc23)n[nH]1	none
NC(=O)C12NC(Cc3ccccc31)c1ccccc12 (stereo not given)	none (no result: MsrA act)
CC(C)C[C@@H]1COc2cccc(N3CCC[C@H]3CO)c2S(=O)(=O)N1	none
Cc1ccc(NC(=O)c2cnn(-c3ccccc3)c2NC(=O)c2ccco2)cc1	none
COC(=O)[C@]12C[C@H](CC(=O)NCc3ccc(C)o3)C(=O)N(CCc3ccc(OC)c(OC)c3)C1=C[C@H](C(C)(C)C)O[C@@H]2C	none (no result: MsrA inhibitor, MsrA act)
CC(=O)N1CCN(c2ccc(N3CCN(Cc4ccccc4)[C@H](C)C3)c(C)c2)[C@@H](C)C1	none (no result: MsrA act)
CC1(C)C(=O)Nc2ccccc2N1C(=O)Cn1ncc(Cl)c(Cl)c1=O	SMARCA2 act 18.6 | SMARCA2 conf 22.6 | VP16 Luc act inactive
C/C(=N/NC(=O)c1ccco1)c1ccc(NC(=O)c2ccc(F)cc2)cc1	none
CCOc1ccc(/C(O)=C2/C(=O)C(=O)N(CCOCCO)C2c2ccc(F)cc2)cc1 (stereo not given)	none
CCCNCc1cc(OC)c(OCC(=O)NCCc2ccccc2)cc1Br	none
Cc1cn([C@H]2C[C@H](O)[C@@H](/C=C/C(=O)NCc3ccco3)O2)c(=O)[nH]c1=O	SMARCA2 act 10 | SMARCA2 conf inactive | VP16 Luc act inactive
O=C(CSc1ccccn1)Nc1ccc2c(c1)OCCO2	SMARCA2 act 8.4 | SMARCA2 conf 8.4 | VP16 Luc act 11.8
COc1ccc(NC(=O)CSc2ccccc2)c([N+](=O)[O-])c1	SMARCA2 act 8.4 | SMARCA2 conf inactive | VP16 Luc act inactive
COC(=O)[C@]12C[C@H](CC(=O)N3CCOCC3)C(=O)N(Cc3ccco3)C1=C[C@H](C(C)C)O[C@@H]2C1CC1	SMARCA2 act 9.6 (no result: MsrA inhibitor, MsrA act) | SMARCA2 conf inactive | VP16 Luc act inactive
CCN(CC)CCN1CCN(c2cnc(C)cn2)CC1	none
COc1cccc2cc(NC(=O)C3CCCCC3)c(=O)oc12	SMARCA2 act 12 | SMARCA2 conf 7.8 | VP16 Luc act 10
Cc1c(NC(=O)c2ccc([N+](=O)[O-])o2)cccc1-c1nc2ncccc2o1	none
COC(=O)[C@]12C[C@H](CC(=O)N3CCN(C(=O)C4CC4)CC3)C(=O)N(Cc3ccccc3)C1=C[C@H](C(C)(C)C)O[C@@H]2C	none (no result: MsrA act)
C/C(=N/NC(=O)c1ccco1)c1cccnc1	SMARCA2 act 8.3 | SMARCA2 conf inactive | VP16 Luc act inactive
O=C(CSc1cccc[n+]1[O-])Nc1cc2c(cc1Cl)C(=O)c1ccccc1C2=O	SMARCA2 act 12 | SMARCA2 conf 13 | VP16 Luc act 7.3
Cc1ccc(NC(=O)N2CCCCCC2)cc1	none
COc1cccc2sc(Nc3nnc(-c4cccs4)o3)nc12	SMARCA2 act 15 | SMARCA2 conf inactive | VP16 Luc act 14
COc1ccccc1C(CC(=O)O)NS(=O)(=O)c1ccc2c(c1)N(C(C)=O)CC(C)O2 (stereo not given)	SMARCA2 act 10.1 | SMARCA2 conf inactive | VP16 Luc act inactive
CN(C)CCCN1C(=O)c2cccc3c(Br)ccc(c23)C1=O	SMARCA2 act 9.2 | SMARCA2 conf 35 | VP16 Luc act inactive
CCn1nc(C)cc1C(=O)N1CCc2c([nH]c3ccccc23)C1c1cc(F)ccc1F (stereo not given)	SMARCA2 act 9.0 | SMARCA2 conf inactive | VP16 Luc act 6.3
COc1ccccc1CNC(=O)CCNC(=O)Cn1ccc2ccccc2c1=O	none
COc1ccc(C2CC(=O)C(c3ccc(C(N)=O)cc3)=CN2Cc2ccccc2)cc1 (stereo not given)	none (no result: MsrA act)
COc1ccccc1/C=C1\SC(N2CCC(C)CC2)=NC1=O	none
O=C1C=C(c2cccs2)C[C@H](c2ccccc2)[C@H]1n1nnc([N+](=O)[O-])n1	SMARCA2 act 8.3 | SMARCA2 conf 8.3 | VP16 Luc act inactive
CN1[C@@H](COCc2ccccc2)C=CS1(=O)=O	none
O=C(c1ccccc1)N1CCc2ccccc21	none
COc1ccc(Oc2cc(F)nc(N)n2)cc1	none
Nc1nc(Nc2ccccc2F)nc(NCc2ccco2)c1[N+](=O)[O-]	SMARCA2 act 13 | SMARCA2 conf inactive | VP16 Luc act inactive
COC(=O)[C@H]1C[C@@]2(N3CCCCC3)c3ccccc3N[C@H]2N1S(=O)(=O)c1ccc([N+](=O)[O-])cc1	none (no result: MsrA inhibitor, MsrA act)
COc1ccc(C(=O)NNC(=O)c2ccc3ccccc3n2)cc1	SMARCA2 act 15 | SMARCA2 conf inactive | VP16 Luc act inactive
CCOc1ccc(NC(=O)CCNS(=O)(=O)c2ccc3c(c2)oc(=O)n3C)cc1	SMARCA2 act 8.0 | SMARCA2 conf inactive | VP16 Luc act inactive
CC(C)CCN(C)[C@H]1C[C@H]2c3[nH]c4ccccc4c3CCN2C[C@H]1[C@H](C)O	none (no result: MsrA act)
Nc1ccc2nc(CCCCc3nc4ccccc4[nH]3)[nH]c2c1	none
COc1cc(OC)c2c(c1)O/C(=C\c1ccccc1)C2=O	SMARCA2 act 11 | SMARCA2 conf inactive | VP16 Luc act 9.4
Cn1nc(C(C)(C)C)cc1C(=O)NCC1CCN(C(=O)C(=O)c2cc3ccccc3o2)CC1	none (no result: MsrA act)
CCOC(=O)C(=NO)C1=CSC2=NNC(C)(C)N12	SMARCA2 act 9.2 | SMARCA2 conf inactive | VP16 Luc act inactive
CCCCCCN1CCN(C2CN(CCCC)S(=O)(=O)C2)CC1 (stereo not given)	SMARCA2 act 8.7 | SMARCA2 conf inactive | VP16 Luc act inactive
O=C1NC[C@H](CCCCN2C[C@H](Cc3ccc(O)cc3)N(CCC3CCCCC3)C(=O)C2=O)N(CCc2ccc(O)cc2)C1=O	none
CSc1nc(=O)[nH]nc1Sc1ccccc1	none
O=C(Nc1ccc(OC(F)(F)F)cc1)c1cnccn1	SMARCA2 act 8.1 | SMARCA2 conf 9.4 | VP16 Luc act 11.1
CCC(=O)Nc1cccc(NC(=S)NC(=O)c2cccs2)c1	SMARCA2 act 11 | SMARCA2 conf inactive | VP16 Luc act 9.4
COc1cccc2cc(C(=O)N3CCCCC3C)c(=O)oc12 (stereo not given)	none
O=C1OC(/C(=C\Nc2ccc(F)cc2F)[N+](=O)[O-])c2ccccc21 (stereo not given)	SMARCA2 act 13 | SMARCA2 conf inactive | VP16 Luc act inactive
COc1ccc(CN(C)CC(=O)Nc2cc3oc4ccccc4c3cc2OC)c(OC)c1	none
Cc1c(C(=O)O)cccc1-n1c(C)cc(/C=N/Nc2ccc([N+](=O)[O-])cn2)c1C	none
CCc1cccc2c(C(=O)CN3C(=O)NC4(CCCCCC4)C3=O)c[nH]c12	SMARCA2 act 11 | SMARCA2 conf 13 | VP16 Luc act inactive
CC(C)(O)[C@H]1Cc2cc3ccc(=O)oc3cc2O1	SMARCA2 act 9.1 | SMARCA2 conf 11.4 | VP16 Luc act 6.2
COC(=O)c1cc(C(=O)Nc2nnc(CC(C)C)s2)cc([N+](=O)[O-])c1	SMARCA2 act 12 | SMARCA2 conf inactive | VP16 Luc act inactive
